Screens: PubChem, National Center for Advancing Translational Sciences (NCATS)
Most compounds without a hit are left out; they make up all but 4.7% or so of the library.
D1 antagonist: blocks dopamine activation of the human D1 receptor | HEK293 TREx D1 cells, calcium flux, dopamine EC80; active compounds read low | P21728 | AID 504652 | actives 3.2% (n = 360,000) | activity change, negative = inhibition, % at 10 µM; in the data active = activity change below about -30%
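After overnight tetracycline induction at 30 C, force-coupled D1 HEK293 cells took up a no-wash calcium dye at room temperature. Compounds were added and monitored 180 s, and the response to EC80 dopamine was then recorded.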
TRHR PAM: allosteric enhancers of human TRH receptor; P34981; TRHR cells, fluo-8 calcium fluorescence, EC20 TRH enhancement; enhancement, % at 2 µM; actives 0.66% (n = 360,000); AID 493056; in the data active = enhancement above about 30%
Target sequence (P34981 whole entry, looked up): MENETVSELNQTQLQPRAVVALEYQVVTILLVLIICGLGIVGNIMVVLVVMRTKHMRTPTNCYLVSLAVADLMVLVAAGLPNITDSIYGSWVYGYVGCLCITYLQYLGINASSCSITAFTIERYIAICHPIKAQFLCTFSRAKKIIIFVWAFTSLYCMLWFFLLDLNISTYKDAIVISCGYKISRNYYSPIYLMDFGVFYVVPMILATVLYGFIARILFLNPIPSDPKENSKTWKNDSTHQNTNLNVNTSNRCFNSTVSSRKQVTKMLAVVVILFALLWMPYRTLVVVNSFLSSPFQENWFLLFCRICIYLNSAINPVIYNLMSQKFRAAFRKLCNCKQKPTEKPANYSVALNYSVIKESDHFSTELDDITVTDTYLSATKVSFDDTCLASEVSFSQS
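TRHR-expressing cells loaded with fluo-8 calcium dye were read kinetically (ex 480/em 530) during compound addition, then stimulated with an EC20 of TRH (10 nM final). Enhancement of the Gq-mediated intracellular calcium response was scored.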
D1 potentiator: enhances dopamine response at the human D1 receptor; P21728; HEK293 TREx D1 cells, calcium flux, dopamine EC20 potentiation; potentiation, % at 10 µM; actives 0.036% (n = 360,000); in the data active = potentiation above about 30%
D1 ag: human D1 receptor agonism; HEK293 T-REx D1 cells, calcium flux, agonist mode; actives 1% (n = 360,000); AID 504660; activation, % at 2 µM
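Tetracycline-induced HEK293 TREx D1 cells, force-coupled to calcium signalling, were dye-loaded with a no-wash calcium kit. Compound was pin-added after a 10 s baseline. Fluorescence was read kinetically at 1 cycle/s for 180 s, with calcium rises flagged as agonism.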
TRHR agonist: agonists of human TRH receptor | TRHR cells, calcium flux fluo-8, FDSS agonist mode | activation, % at 2 µM | actives 0.18% (n = 360,000) | AID 493084
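Agonist-mode FDSS calcium read (Ex 480/Em 530, 1 s cycles) in 1536-well TRHR cells with fluo-8 dye, after 10-cycle baseline and 23 nL compound addition; TRH at EC20 (10 nM final) added afterwards for the enhancer phase.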
A number is an active result; – = inactive; · = no result shown. Rule as the data show it, unless noted: active = activation above about 30%; inactive = the rest.

SMILES	D1 antagonist	TRHR PAM	D1 potentiator	D1 ag	TRHR agonist
COCCNC(=O)Cn1cnc2c(cnn2-c2ccc(OC)cc2)c1=O	–	–	–	–	–
Cc1cc(C)cc(NC(=O)Cc2csc(COc3cccc(C)c3)n2)c1	–	38	–	–	–
CCOc1ccc(/C=N/n2c(C3CCCCC3)n[nH]c2=S)cc1	–	–	–	–	–
CC(C)CCOc1ccc(C(=O)NCC2OCCc3ccccc32)cc1 (stereo unspecified)	–	–	–	–	–
Cc1csc(NC(=O)CSc2nc3ccccc3c3c2CCCC3)n1	–	36	–	–	–
CCCCNc1nc2c(S(=O)(=O)c3ccc(Cl)cc3)nnn2c2ccsc12	-51.3	–	–	–	–
Cc1ccc(-c2onc(C)c2C)cc1S(=O)(=O)NC1CCCCC1	-63	–	–	–	–
Cc1ccc(S(=O)(=O)NCC(=O)OCc2csc(-c3ccccc3)n2)cc1	–	33	–	–	–
O=C(NCCN1CCCCC1)Nc1ccccc1F	–	–	–	–	–
CCOc1ccc(NC(=O)Nc2nc(SCC)ns2)cc1	-41	–	–	–	–
COc1cc(OC)cc(C(=O)Nc2ccn(C)n2)c1	–	–	–	–	–
N#CC1=C(Nc2ccccc2)SC=C(c2ccccc2)N=C1N1CCOCC1	–	–	–	–	–
COc1ccc(-c2csc(NC(C)=O)n2)cc1OC	–	–	–	–	–
CCNC(=S)Nc1ccc(N(c2ccccc2)C(C)C)cc1	–	–	–	–	–
N#Cc1ccccc1NC(=O)CSc1ncn[nH]1	-34.9	–	–	–	–
CC1c2ccccc2SC(CCCN(C)C)c2ccccc21 (stereo unspecified)	-48	–	–	48	–
O=C(NCCS(=O)(=O)NC1CCCC1)c1ccc(F)cc1	–	–	–	–	–
CN1CCN2c3ccccc3Cc3ccccc3C2C1 (stereo unspecified)	–	–	–	–	–
Cc1cc(/C=C(\C#N)C(=O)NCC2CCCO2)c(C)n1-c1ccc(Cl)cc1 (stereo unspecified)	-35.0	–	–	–	–
Cc1cccc(NS(=O)(=O)c2ccc(C)c(C(=O)NCc3ccccn3)c2)c1	–	–	–	–	–
O=C(Nc1ccccc1Cl)c1ccccc1Cl	–	–	–	–	–
COc1ccccc1N1CCN(S(=O)(=O)c2ccccc2)CC1	–	–	–	–	–
CC(C)(C)C(=O)OC/C(N)=N/OC(=O)c1ccc(Cl)cc1	-43	–	–	–	–
CCC(CC)NC(=O)Nc1ccc(F)c(Cl)c1	-45.9	–	–	–	–
CC(=O)c1cccc(NC(=O)CSc2nc3c(=O)n(C)c(=O)n(C)c3n2C)c1	·	33.9	–	–	–
SMILES	D1 antagonist	TRHR PAM	D1 potentiator	D1 ag	TRHR agonist
O=C1/C(=C\c2cc(Cl)c(O)c(Cl)c2)SC(=S)N1Cc1ccccc1	-85.4	–	–	412.5	188.1
CCOC(=O)CNC(=S)N(Cc1ccco1)Cc1ccccc1Cl	–	–	–	–	–
COC(=O)c1ccc(C(=O)OC)c(NC(=O)c2c(-c3ccccc3)noc2C)c1	–	–	–	–	–
CC(NC(=O)CCNC(=O)c1ccco1)c1ccccc1 (stereo unspecified)	-42.3	–	–	–	–
CC(C)[C@H](NC(=O)C1CC(=O)N(c2ccc3c(c2)OCO3)C1)C(=O)NC1CCCC1 (stereo partly specified)	–	–	–	–	–
Cc1c(NC(=O)Nc2ccc(C(C)(C)C)cc2)c(=O)n(-c2ccccc2)n1C	–	–	–	–	–
CC(NC(=O)Cn1ncc2c3ccccc3n(Cc3ccc(F)cc3)c2c1=O)c1ccccc1 (stereo unspecified)	–	–	–	–	–
COc1cc(/C=C2\N=C(c3ccccc3)OC2=O)ccc1OC(C)=O	–	–	–	–	–
Cc1nn(CC(=O)NCc2cc3ccccc3[nH]2)c(C)c1[N+](=O)[O-]	-41	–	–	–	–
CCn1ncc(CN2CCCC(C(=O)Nc3cccc(-c4cc5ccccc5[nH]4)c3)C2)c1C (stereo unspecified)	-50.9	–	–	90.6	–
Nc1nc(N2CCN(C/C=C/c3ccccc3)CC2)nc2ccccc12	-50.4	–	–	39.9	–
COc1ccc(OC)c(NC(=O)CCN2CCN(c3ccccc3F)CC2)c1	-38	–	–	–	–
COc1ccc(OC)c(NC(=O)c2c(C)oc3ncnc(N4CCOCC4)c23)c1	–	–	–	–	–
CCOC(=O)C1CCCN(c2c(N3CCC(N4CCCCC4)CC3)c(=O)c2=O)C1 (stereo unspecified)	-33	–	·	–	–
Cc1ccc(C(=O)NCCc2ccccc2)cc1	–	–	–	–	–
CCOC(=O)C1CCCN(Cc2cc(=O)oc3cc(C)ccc23)C1 (stereo unspecified)	-41	–	–	–	–
Cc1[nH]c(C(=O)O)c(C)c1C(=O)OC(C)C	-53	–	–	–	–
CCc1ccc(NC(=O)CCc2nnc3n(C)c(=O)c4sccc4n23)cc1	–	–	–	–	–
O=C(COC(=O)CCCNC(=O)c1ccc(Cl)cc1)NCc1ccccc1Cl	–	–	–	77	–
COc1cc(NC(=O)c2cccc([N+](=O)[O-])c2C)ccc1NC(=O)c1ccco1	-36.1	–	–	–	–
CC1CCN(c2ccc3nnc(CCC(=O)Nc4ccc(F)c(F)c4)n3n2)CC1	-30	–	–	–	–
CC(C)C(NC(=O)c1ccc(F)cc1)C(=O)N1CCOCC1 (stereo unspecified)	–	–	–	–	–
CCOc1ccccc1NC(=O)COn1nnc2ccc(Cl)cc21	–	–	–	30.5	–
CCC(CC)C(=O)Nc1ccc2nc(SCC(=O)N3CCCC3)sc2c1	–	–	–	–	–
O=C(CCc1ccccc1)N1CCc2c([nH]c3ccccc23)C1c1ccc(Cl)cc1 (stereo unspecified)	–	–	–	–	–
SMILES	D1 antagonist	TRHR PAM	D1 potentiator	D1 ag	TRHR agonist
O=C(Nc1ccc(F)cc1)Nc1ccccc1NS(=O)(=O)c1cccs1	–	–	–	–	–
Cc1cc(N2CCN(C)CC2)ccc1NC(=O)c1ccc(-c2ccc(Cl)cc2)o1	-61.9	–	–	–	–
CCCCNC(=O)C(CC)Sc1nc2ccccc2c(=O)n1CCc1ccc(OC)c(OC)c1 (stereo unspecified)	–	–	–	–	–
COc1ccc(CN2CCN(c3ccccc3OC)CC2)c(OC)c1	-46	–	–	–	–
O=C1OCC(CO)(CO)N=C1NNc1ccccc1Cl	–	31.0	–	–	–
Nn1c(SCC(=O)Nc2ccccc2C(F)(F)F)nncc1=O	–	–	–	–	–
